This is an account of results in PubChem BioAssay (EPA / NIEHS).

Test [1] is described as follows: BSK_MyoF_SRB: Viability Assessment in the BioMAP Diversity Plus: MyoF Assay (AID 2284267).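 Further: total protein by SRB absorbance in parallel cultures as cytotoxicity measure; cells assessed 24 h after compound addition.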 Conditions: primary human lung fibroblasts. Put shortly: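 Lung fibroblast cultures, 24 h post-dose; fix 10% TCA, stain 0.1% SRB, read 560 nm. Signal = total protein as cytotoxicity measure; fitted relative to DMSO negative control.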
Read-out in test [2]: Matrix Metallopeptidase 1 (MMP1), MMP1 (gene 4312)
The experiment in a line: BSK_MyoF_MMP1: BioMAP Diversity Plus: MyoF Assay for Matrix Metallopeptidase 1 (MMP1) Biomarker Activity (AID 2284268). The note with it: primary human lung fibroblasts. Put shortly:
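MMP1 measured by ELISA 24 h after dosing primary human lung fibroblasts; cytotoxicity checked in parallel cultures by sulforhodamine B total-protein staining read at 560 nm.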

Read-out in test [3]: TIMP metallopeptidase inhibitor 1 (TIMP1), TIMP1 (gene 7076)
Description: BSK_MyoF_TIMP1: BioMAP Diversity Plus: MyoF Assay for TIMP metallopeptidase inhibitor 1 (TIMP1) Biomarker Activity (AID 2284269). Conditions: primary human lung fibroblasts. Put shortly:
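ELISA read-out of TIMP-1 from primary human lung fibroblast cultures 24 h after compound dosing; gain of signal relative to DMSO vehicle baseline defines activity.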

Read-out in test [4]: Matrix Metallopeptidase 1 (MMP1), MMP1 (gene 4312)
Description: BSK_BF4T_MMP1: BioMAP Diversity Plus: BF4T Assay for Matrix Metallopeptidase 1 (MMP1) Biomarker Activity (AID 2284270). The note with it: primary human bronchial epithelial cells with fibroblasts. Put shortly: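 MMP-1 quantified by ELISA in primary human bronchial epithelial/dermal fibroblast co-cultures, 24 hours post-dosing, with DMSO as baseline; parallel sulforhodamine B staining (560 nm) tracks overt cytotoxicity.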

Read-out in test [5]: Matrix Metallopeptidase 3 (MMP3), MMP3 (gene 4314)
Description: BSK_BF4T_MMP3: BioMAP Diversity Plus: BF4T Assay for Matrix Metallopeptidase 3 (MMP3) Biomarker Activity (AID 2284271). Conditions: primary human bronchial epithelial cells with fibroblasts. Put shortly:
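MMP-3 level read by ELISA after 24 h chemical exposure of bronchial epithelial cell/dermal fibroblast co-cultures, fitted upward relative to DMSO. Parallel cultures stained with 0.1% SRB after TCA fixation gauge overt cytotoxicity.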

Read-out in test [6]: Plasminogen Activator Inhibitor-1 (PAI1), SERPINE1 (gene 5054)
The experiment in a line: BSK_BF4T_PAI1: BioMAP Diversity Plus: BF4T Assay for Plasminogen Activator Inhibitor-1 (PAI1) Biomarker Activity (AID 2284273). Conditions: primary human bronchial epithelial cells with fibroblasts. Put shortly: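 PAI-1 levels quantified by ELISA 24 h post-dosing in bronchial epithelial cell plus dermal fibroblast cultures. Signal gain referenced to DMSO baseline. Sulforhodamine B total-protein staining of parallel wells checked cytotoxicity.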

Test [7] can be described thus: BSK_BF4T_SRB: Viability Assessment in the BioMAP Diversity Plus: BF4T Assay (AID 2284274). Conditions: primary human bronchial epithelial cells with fibroblasts. Put shortly: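 Cytotoxicity measured as total protein: cells fixed with 10% TCA, stained with 0.1% SRB, read at 560 nm. Bronchial epithelial/dermal fibroblast co-culture, 24 h after dosing, with positive-direction fitting relative to DMSO.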

Read-out in test [8]: urokinase Plasminogen Activator (uPA), PLAU (gene 5328)
The experiment in a line: BSK_BF4T_uPA: BioMAP Diversity Plus: BF4T Assay for urokinase Plasminogen Activator (uPA) Biomarker Activity (AID 2284275). The note with it: primary human bronchial epithelial cells with fibroblasts. Put shortly:
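uPA levels measured by ELISA at 24 hours in BF4T cultures (bronchial epithelial cells plus dermal fibroblasts) and compared with DMSO; cytotoxicity tracked in parallel cultures by sulforhodamine B staining.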

Read-out in test [9]: Interleukin-8 (IL8), CXCL8 (gene 3576)
Description: BSK_IMphg_IL8: BioMAP Diversity Plus: IMphg Assay for Interleukin-8 (IL8) Biomarker Activity (AID 2284277). Conditions: primary human endothelial cells with macrophages. Put shortly: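 IL-8 levels were measured by ELISA 24 h after dosing in primary human venular endothelial cell–macrophage cultures, referenced to DMSO; parallel SRB staining monitored overt cytotoxicity.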

Read-out in test [10]: Intercellular Adhesion Molecule 1 (ICAM1), ICAM1 (gene 3383)
The experiment in a line: BSK_BE3C_ICAM1: BioMAP Diversity Plus: BE3C Assay for Intercellular Adhesion Molecule 1 (ICAM1) Biomarker Activity (AID 2284278).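 Further: cell-surface ICAM-1 protein level quantified by ELISA.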 The note with it: primary human bronchial epithelial cells. Put shortly:
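ELISA read-out of ICAM-1 on human lung bronchial epithelial primary cells, 24 h post-dosing; positive-direction curve fit, DMSO = baseline. SRB total-protein staining of parallel cultures flagged overt cytotoxicity.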

Read-out in test [11]: Interferon-inducible T-cell alpha chemoattractant (ITAC), CXCL11 (gene 6373)
Description: BSK_BE3C_ITAC: BioMAP Diversity Plus: BE3C Assay for Interferon-inducible T-cell alpha chemoattractant (ITAC) Biomarker Activity (AID 2284279). The note with it: primary human bronchial epithelial cells. Put shortly: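 ELISA read-out of I-TAC after 24 h chemical dosing of human lung primary bronchial epithelial cells; gain-of-signal fit vs DMSO baseline. Parallel SRB total-protein staining (0.1% SRB, 10% TCA fixation, 560 nm) assessed cytotoxicity.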

Read-out in test [12]: Interleukin-8 (IL8), CXCL8 (gene 3576)
The experiment in a line: BSK_BE3C_IL8: BioMAP Diversity Plus: BE3C Assay for Interleukin-8 (IL8) Biomarker Activity (AID 2284280). Conditions: primary human bronchial epithelial cells. Put shortly:
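Primary human bronchial epithelial cells (BE3C system) were exposed to test chemical for 24 h, and IL-8 levels were then measured by ELISA. Activity was fitted in the positive (gain-of-signal) direction against a DMSO negative-control baseline.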

Read-out in test [13]: Epidermal growth factor receptor (EGFR), EGFR (gene 1956)
The experiment in a line: BSK_BE3C_EGFR: BioMAP Diversity Plus: BE3C Assay for Epidermal growth factor receptor (EGFR) Biomarker Activity (AID 2284281). Conditions: primary human bronchial epithelial cells. Put shortly: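 Human primary bronchial epithelial cells were exposed to compound for 24 h, and cell-surface EGFR was then quantified by ELISA. Activity was fitted in the positive direction against the DMSO vehicle baseline.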

Read-out in the next test: KRT18 (gene 3875)
Description: BSK_BE3C_Keratin818: BioMAP Diversity Plus: BE3C Assay for Keratin 818 Biomarker Activity (AID 2284282). The note with it: primary human bronchial epithelial cells. Put shortly: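 ELISA read-out of Keratin 8/18 in BE3C human bronchial epithelial cultures, 24 h post-dosing; positive-direction fit vs DMSO baseline.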

Read-out in test [14]: Matrix Metallopeptidase 9 (MMP9), MMP9 (gene 4318)
Description: BSK_BE3C_MMP9: BioMAP Diversity Plus: BE3C Assay for Matrix Metallopeptidase 9 (MMP9) Biomarker Activity (AID 2284283). Conditions: primary human bronchial epithelial cells. Put shortly:
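Cells were dosed, incubated 24 h, then assayed for MMP-9 by ELISA; activity was fitted upward against DMSO. The system used human lung primary bronchial epithelial cells, with SRB total-protein staining run alongside for cytotoxicity.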

Read-out in test [15]: Plasminogen activator inhibitor-1 (PAI1), SERPINE1 (gene 5054)
Description: BSK_CASM3C_PAI1: BioMAP Diversity Plus: CASM3C Assay for Plasminogen activator inhibitor-1 (PAI1) Biomarker Activity (AID 2284284). The note with it: primary human coronary artery smooth muscle cells.

Read-out in test [16]: Monocyte Chemoattractant Protein-1 (MCP1), CCL2 (gene 6347)
Description: BSK_hDFCGF_MCP1: BioMAP Diversity Plus: hDFCGF Assay for Monocyte Chemoattractant Protein-1 (MCP1) Biomarker Activity (AID 2284285). The note with it: primary human foreskin fibroblasts. Put shortly: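 MCP-1 ELISA readout was taken 24 hours after dosing primary human dermal fibroblasts in the hDFCGF system, with DMSO as baseline. Parallel sulforhodamine B staining of total protein tracked overt cytotoxicity.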

Read-out in test [17]: Vascular cell adhesion molecule 1 (VCAM1), VCAM1 (gene 7412)
Description: BSK_IMphg_VCAM1: BioMAP Diversity Plus: IMphg Assay for Vascular cell adhesion molecule 1 (VCAM1) Biomarker Activity (AID 2284286). The note with it: primary human endothelial cells with macrophages. Put shortly:
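ELISA read-out of VCAM-1 on venular endothelial cell/macrophage co-cultures at 24 h post-treatment, with DMSO as baseline and positive-direction fitting. Parallel sulforhodamine B total-protein staining (560 nm) served as the overt cytotoxicity measure.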

Read-out in test [18]: Tissue plasminogen activator (tPA), PLAT (gene 5327)
The experiment in a line: BSK_BF4T_tPA: BioMAP Diversity Plus: BF4T Assay for Tissue plasminogen activator (tPA) Biomarker Activity (AID 2284272). Conditions: primary human bronchial epithelial cells with fibroblasts. Put shortly:
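tPA level quantified by ELISA at 24 h post-treatment in bronchial epithelial/dermal fibroblast co-cultures, gain of signal scored against DMSO baseline. Parallel cultures stained with 0.1% SRB (560 nm) to flag overt cytotoxicity.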

A structure can be active in one record and inactive in another. Activity calls are given as the source filed them. How the source made its calls: active means hit-call score of the fitted dose curve at least 0.9, where 1 is the maximum; inactive means score below 0.9.

As for `O=P(O)(O)OCCC(F)(F)C(F)(F)C(F)(F)C(F)(F)C(F)(F)C(F)(F)F`, the outcome in test [1], in test [2], in test [3], in test [4], in test [5] and in [6] was inactive. Also, the outcome in test [7], in test [8], in [9], in test [10], in test [11] and in test [12] was inactive. For the same compound, the result (in [13]; in the test with KRT18 (gene 3875); in [14]; in [15]; in test [16]; in test [17]) was inactive.

For the compound `O=C(O)C(F)(OC(F)(F)C(F)(OC(F)(F)C(F)(OC(F)(F)C(F)(F)C(F)(F)F)C(F)(F)F)C(F)(F)F)C(F)(F)F` (stereo not given), the outcome in test [1], in test [2], in [3], in test [4], in test [5] and in test [18] was inactive. The result in [6], in [7], in test [9], in test [10], in [11] and in test [12] was inactive. For the same compound, the result (in [13]; with KRT18 (gene 3875); in [14]; in test [15]; in test [16]; in test [17]) was inactive.

In the case of `CCCCCCC(C)OC(=O)CCCCC(=O)OC(C)CCCCCC` (stereo not given), the outcome in [1], in test [2] and in test [3] was inactive.

For `O=S(=O)(OCC(F)F)C(F)(F)F`, the outcome in [1], in test [2], in [3], in test [4], in test [5] and in [6] was inactive. For the same compound, the outcome in [7], in [9], in [10], in test [11], in [12] and in test [13] was inactive. Also, the result (in the test with KRT18 (gene 3875); in [14]; in [15]; in [16]; in test [17]) was inactive.

As for `OCC(F)(F)C(F)(F)C(F)(F)C(F)(F)C(F)(F)C(F)(F)F`, the half-maximal activity concentration (AC50) is 49.5 µM (active) in test [1], 47.9 µM (active) in test [2], 48.7 µM (active) in [13] and 23 µM (active) in test [16]. The result in [1], in test [2], in test [3], in test [5], in test [18] and in [6] was inactive. Also, the result in test [7], in test [9], in test [10], in [11], in test [12] and in [13] was inactive. Further, the outcome (with KRT18 (gene 3875); in test [14]; in test [15]; in test [16]; in test [17]) was inactive.

Take `FC(F)(F)C(F)(F)C(F)(F)C(F)(F)C(F)(F)C(F)(F)C(F)(F)Br`: the result in test [1], in [2], in test [3], in test [4], in test [5] and in test [6] was inactive. The outcome in test [7], in [9], in test [10], in [11], in test [12] and in [13] was inactive. Besides, the outcome (with KRT18 (gene 3875); in test [14]; in [15]; in test [16]; in test [17]) was inactive.

In the case of `CCCCNc1ccccc1`, the outcome in test [1], in [2] and in [3] was inactive.

Consider `CCCCCCCOC(=O)c1ccccc1C(=O)OCCCCCCC`, for which the result in test [1], in [2] and in test [3] was inactive.
